Most compounds without a hit are left out; they make up all but 0.98% or so of the library.
RTF Ca sens act = cardiac RTF calcium sensitization; activation, % at 7.2 µM; hit rate 0.24% among 340,000; AID 493008; P19429+P45379; IANBD-labeled TnC RTF fluorescence at EC20 calcium; 0% EC20 calcium, 100% full calcium;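 active = activation above the mean over all tested compounds plus 3 SD, cut at about 30% in these data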;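 note: rise in fluorescence read as greater calcium sensitivity of cardiac thin filaments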
Keap1-Nrf2 PPI = disrupts human Keap1 binding to Nrf2 peptide | Q14145 | inhibition, % at 9.4 µM | Keap1 Kelch-Nrf2 peptide fluorescence polarization, 1536-well | hit rate 0.15% among 340,000; in the data active = inhibition above about 12%;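 note: human Keap1 Kelch domain with fluorescein labeled Nrf2 9mer peptide probe; 0% = neutral control wells and 100% = peptide positive control; higher means more block of Keap1 binding to Nrf2 peptide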
LANA DNA inh = KSHV C-LANA DNA binding inhibition | MBP-C-LANA/FAM-LBS DNA binding, fluorescence polarization | inhibition, % at 9 µM | hit rate 0.078% among 340,000;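 active = highest replicate inhibition at or above 60% at 9 µM, even if other replicates fall short; inactive = all replicates below 60% inhibition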;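 note: 0% = neutral control wells and 100% = 4 µM acridine orange control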
Cardiac RTF inh = cardiac RTF calcium desensitization; IANBD-labeled cardiac RTF, Ca2+ fluorescence; AID 493244; hit rate 0.12% among 340,000; P19429+P45379; inhibition, % at 7.15 µM;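 active = inhibition above the mean inhibition of all tested compounds plus 3 SD, cut at about 17% in these data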;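 note: assay run at fixed EC70 calcium of 1.6 mM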
LANA-H2B inh = blocks KSHV LANA binding to histone H2A/H2B. cell-free LANA-H2A/H2B peptide, fluorescence polarization. inhibition, % (test concentration not listed). Q9QR71. AID 2629. hit rate 0.6% among 320,000; in the data active = inhibition mostly above about 10%, no sharp cut-off; inactive = mostly below about 6.7%
Target sequence (Q9QR71 whole entry, looked up): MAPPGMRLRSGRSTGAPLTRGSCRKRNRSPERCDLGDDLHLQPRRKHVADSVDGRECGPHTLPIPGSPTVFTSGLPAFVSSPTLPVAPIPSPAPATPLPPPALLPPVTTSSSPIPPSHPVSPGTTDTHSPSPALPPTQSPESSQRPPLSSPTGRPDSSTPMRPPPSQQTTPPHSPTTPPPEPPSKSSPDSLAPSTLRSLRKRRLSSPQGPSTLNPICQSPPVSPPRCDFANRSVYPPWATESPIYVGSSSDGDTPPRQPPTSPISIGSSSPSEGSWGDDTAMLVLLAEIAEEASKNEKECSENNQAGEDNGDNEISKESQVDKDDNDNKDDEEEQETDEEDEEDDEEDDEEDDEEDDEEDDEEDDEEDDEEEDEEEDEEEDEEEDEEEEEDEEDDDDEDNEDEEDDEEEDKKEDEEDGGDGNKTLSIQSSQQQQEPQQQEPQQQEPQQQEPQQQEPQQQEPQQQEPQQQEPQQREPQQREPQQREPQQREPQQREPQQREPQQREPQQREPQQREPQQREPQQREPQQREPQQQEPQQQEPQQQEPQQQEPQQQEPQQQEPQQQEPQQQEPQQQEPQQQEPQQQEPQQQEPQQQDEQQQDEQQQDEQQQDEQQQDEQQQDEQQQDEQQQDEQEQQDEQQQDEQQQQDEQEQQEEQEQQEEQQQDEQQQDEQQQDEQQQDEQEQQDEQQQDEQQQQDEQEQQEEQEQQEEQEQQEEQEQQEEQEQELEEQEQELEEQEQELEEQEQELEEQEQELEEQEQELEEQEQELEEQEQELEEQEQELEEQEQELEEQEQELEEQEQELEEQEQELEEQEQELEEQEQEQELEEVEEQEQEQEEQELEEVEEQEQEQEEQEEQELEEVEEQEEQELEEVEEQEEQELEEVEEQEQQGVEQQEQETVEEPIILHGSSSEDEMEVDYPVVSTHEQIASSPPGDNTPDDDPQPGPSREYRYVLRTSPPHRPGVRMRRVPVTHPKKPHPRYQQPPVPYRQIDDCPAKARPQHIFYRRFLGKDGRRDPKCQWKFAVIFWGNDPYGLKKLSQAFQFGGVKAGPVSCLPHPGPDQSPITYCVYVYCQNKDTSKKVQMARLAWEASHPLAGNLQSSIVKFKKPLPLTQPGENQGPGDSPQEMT
* = called active by the depositor; i = inactive; · = no result given; + = active, no number.

SMILES | RTF Ca sens act | Keap1-Nrf2 PPI | LANA DNA inh | Cardiac RTF inh | LANA-H2B inh
CCc1ccc(C(C)NC(=O)c2ccc(F)cc2)cc1 (configuration not stated) | 0.7 | -0.5 | -0.5 | -4.3 | -1.2
CCOC(=O)Cn1c(=O)c(F)cn(Cc2ccc(OC)c([N+](=O)[O-])c2)c1=O | -6.0 | -1.5 | 1.2 | -3.0 | -1.9
Cc1ccccc1OCC(=O)N(Cc1ccco1)c1c(N)n(Cc2ccccc2)c(=O)[nH]c1=O | -0.7 | -2.2 | 2.3 | 7.2 | -1.9
CCn1c(/C=C/c2cccc([N+](=O)[O-])c2)nc2ccccc2c1=O | 6.7 | 3.9 | 1.0 | -19.1 | -5.0
COc1cc(OC)cc(C(=O)N(Cc2ccco2)c2c(N)n(Cc3ccccc3)c(=O)[nH]c2=O)c1 | 31.3* | -5.1 | -2.9 | -49.5 | ·
CC(C)CC(=O)N1CCN(C(=O)c2ccc(F)cc2)CC1 | 3.2 | -3.0 | -1.4 | 1.9 | 16.1*
Cc1ccc(S(=O)(=O)N(C)C)cc1NC(=O)C(C)OC(=O)C1CCCC1 (configuration not stated) | 1.0 | -3.9 | -0.2 | -10.6 | 3.4
Cc1ccccc1NC(=O)c1c([N+](=O)[O-])cnn1C | 9.2 | -0.8 | 0.7 | -8.2 | 5.4
NC(=O)NC(=O)COC(=O)c1cccc(NS(=O)(=O)/C=C/c2ccccc2)c1 | 38.1* | -2.2 | 2.1 | -4.2 | -1.3
Cc1cccc(N(C)C(=O)c2cnn(-c3ccccc3)c2C)c1 | -7.6 | -0.8 | 2.0 | -4.2 | 11.6
CCN(CC)c1nc2ccccc2nc1C(C#N)C(=O)NCCc1ccccc1 (configuration not stated) | 65.5* | -0.7 | 2.2 | -26.9 | -4.5
COc1ccc(N=Cc2sc(O)c3ccccc23)cc1 | 79.3* | -32.2 | -1.6 | -145.4 | -14.8
O=C(O)CCCN1C(=O)/C(=C\c2ccco2)SC1=S | 0.9 | 2.6 | 42.7 | 11.8 | ·
COc1ccc(C2=NN(C(=O)c3ccco3)C(c3cc4ccccc4nc3Cl)C2)cc1 (configuration not stated) | · | · | · | · | 2.0
O=C(CCCN1C(=O)/C(=C\c2cccc(Br)c2)SC1=S)Nc1cccnc1 | 7.3 | 4.2 | 3.9 | 3.6 | 18.6*
N#Cc1cccc(NC(=O)CSc2ccc3c4c(cccc24)C(=O)c2ccccc2-3)c1 | 42.1* | 1.8 | 3.4 | -57.8 | -2.7
Cc1ccc(C2(C)NC(=O)N(CC(=O)NNC(=O)c3ccccc3F)C2=O)cc1 (configuration not stated) | -1.8 | -4.5 | 0.2 | -8.0 | 21.5*
CCCCSc1nc(O)cc(=O)n1CC | 1.1 | -7.8 | -1.7 | -6.1 | 1.6
CCOc1ccc(S(=O)(=O)NCC2(N3CCCCC3)CCCCC2)cc1 | 8.9 | 1.5 | 0.9 | 3.2 | ·
Cc1ccc([N+](=O)[O-])cc1S(=O)(=O)Nc1ccc(C(=O)N2CCN(C(=O)c3ccco3)CC2)cc1 | -0.5 | 2.8 | -0.5 | -4.5 | 16.5*
Cc1ncc(CN2CCC(CO)(CCc3ccccc3)CC2)s1 | -0.5 | 0.7 | -2.6 | 0.7 | 16.3*
O=C(COc1ccccc1)NCC(=O)N1CCCCCC1 | 4.2 | -1.3 | -0.6 | -11.8 | 50.3*
Cc1ccc(C)c(S(=O)(=O)Nc2cc(SCC(=O)O)c(O)c3ccccc23)c1 | -1.5 | 61.2* | 3.4 | 3.2 | -2.1
CCOC(=O)c1ccc(NC(=O)CN2C(=O)C(CC)SC(CC)C2=O)cc1 (configuration not stated) | -1.5 | -1.6 | 0.9 | -27.7 | 37.9*
CCCNc1c(F)c(F)c2c(C)c3ccccc3nc2c1F | 35.7* | 4.1 | 2.3 | -48.1 | -1.0
SMILES | RTF Ca sens act | Keap1-Nrf2 PPI | LANA DNA inh | Cardiac RTF inh | LANA-H2B inh
CCn1c(=O)c2c(nc(SCC(=O)N3CCC(C)CC3)n2C)n(C)c1=O | 1.9 | 1.4 | -0.3 | 2.9 | 21.3
CC(C)Oc1ccc(C(=O)Nc2ccc(NC(=O)c3ccco3)c(Cl)c2)cc1 | -0.9 | 0.3 | -0.5 | 12.7 | -1.7
CCn1c(O)c(/C=C2\C=NN=C2c2ccc(C)cc2)sc1=S | -4.8 | -0.3 | 2.9 | -11.8 | 2.3
CNC(=O)c1ccc(NC(=O)CC2SC(N3CCCC3)=NC2=O)cc1 (configuration not stated) | -6.4 | -1.6 | -0.8 | -5.5 | 50.0*
Cn1cc(C2=C(c3ccc(Cl)cc3Cl)C(=O)NC2=O)c2ccccc21 | 47.3* | -11.4 | 10.4 | -49.8 | 2.9
O=C1c2ccccc2C(=O)C1(O)O | · | · | · | · | 30.5*
CCc1ccc(S(=O)(=O)Nc2cc(SCC(=O)O)c(O)c3ccccc23)cc1 | 1.5 | -28.9 | 1.7 | -6.6 | 2.6
CCCNS(=O)(=O)c1ccc(OCC(=O)Nc2ccc3c(c2)OCCO3)cc1 | 9.7 | -8.0 | -0.9 | -3.5 | 7.3
COc1ccc(NC(=O)C2CCCN(c3nn4c(=O)cc(C)nc4s3)C2)c(OC)c1 (configuration not stated) | -1.6 | -6.0 | -1.6 | -8.9 | 10.9*
CC(C)N(C(=O)Cn1cc(S(=O)(=O)CC(=O)NCc2ccc(F)cc2)c2ccccc21)C(C)C | -0.1 | -4.6 | 1.0 | -1.9 | 4.5
COc1ccc(/C=C2\OC(=S)N(C)C2=O)cc1 | -2.0 | 1.1 | 2.0 | -3.6 | 4.9
CC(C)CC(=O)c1c[nH]c(C(=O)N2CCN(Cc3ccccc3)CC2)c1 | -0.3 | 3.8 | -1.5 | -1.0 | +
O=C(O)C1(c2ccccc2)CCN(S(=O)(=O)c2ccccc2)CC1 | -7.9 | -1.2 | -5.3 | -5.0 | 1.5*
O=C(CN(Cc1ccccc1)S(=O)(=O)c1ccc(Cl)cc1)NCC1CCCO1 (configuration not stated) | 0.5 | -0.1 | 0.0 | -12.4 | 14.5*
CCn1cc(C(=O)NCCCOC)c(=O)c2cc(S(=O)(=O)N3CCCC3)ccc21 | 1.0 | -1.8 | 0.7 | -5.2 | 14.0*
COc1cc(Cl)c(C)cc1NC(=O)CSc1nnc(CCC(=O)O)c(=O)[nH]1 | -3.4 | 4.2 | 0.0 | -0.2 | 1.1
O=C(CS(=O)c1ccc(F)cc1)Nc1ccccc1Cl (configuration not stated) | 4.7 | -5.2 | 1.0 | -5.0 | 13.4*
Cc1nc2ccccc2c2c1C(=O)NC2=O | · | · | · | · | 27.4*
Cc1csc(=O)n1CCC(=O)OCC(=O)Nc1cccc(C#N)c1 | -1.0 | 7.2 | -0.5 | -1.7 | 1.2
CC(C)NC(=O)c1nn2c(C(F)(F)F)cc(-c3ccco3)nc2c1Cl | 0.7 | -2.3 | -1.2 | -6.2 | 42.8*
CCCOc1ccc(C(O)(CCN2CCCCC2)c2ccccc2OC)cc1 (configuration not stated) | -3.2 | -7.4 | -2.2 | -5.0 | 6.9
Cc1[nH][nH]c(=O)c1C(c1ccc(N(C)C)c(Br)c1)c1c(C)[nH][nH]c1=O | -4.8 | 1.6 | -2.8 | -13.7 | 59.7*
COc1ccc(/C=C2\N=C(C(C)(C)C)OC2=O)c(OC)c1 | -2.4 | 0.4 | 5.3 | -3.3 | 4.6
CC(=O)Nc1ccc(-c2cn3ccsc3n2)cc1 | 5.9 | -4.2 | 1.3 | -10.2 | 14.6*
CCCNC(=O)c1oc2ccc3c(c2c1C)C(O)CC(C)(C)O3 (configuration not stated) | 2.1 | 0.3 | 0.4 | -7.2 | -2.6

Screening data deposited in PubChem by several laboratories.
